# Records with an inconclusive call do not appear. The source made the active and inactive calls. Calls come from the whole dose curve; as a rule, active = well fitted cell-killing curve with a large enough effect; inconclusive = small, poorly fitted or top-dose-only effect; inactive = flat fitted curve, though single readings scatter.
# Test: Cellular viability qHTS for adrenocortical cancer (ACC) cell line NCI-H295R (AID 1963990); note: nearly all actives have a fitted effect of over 60% in size;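 for activity change, negative = viability loss: 0% = DMSO only wells and -100% = full killing with cytotoxic reference compound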
# Conditions: CellTiter-Glo ATP luminescence, 48 h; series mostly up to 46.1 µM; activity change, negative = viability loss: at the top concentration
# Summary of the method: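 Luminescent ATP read-out (CellTiter-Glo, 20 min RT) after 48 h drug exposure of NCI-H295R cells; a titration up to 46 uM final. Data normalized to doxorubicin (100% inhibition) and DMSO (0%); 4-parameter fit gives IC50, max response.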
# Potency is the fitted concentration of half-maximal effect.
SMILES,"activity change, negative = viability loss",Potency
COP(=O)(OC)OC(c1ccc(Cl)cc1)P(=O)(OC)OC (stereo not drawn),-20.5% (inactive),
NC(=O)NC1N=C([O][Al])NC1=O (stereo not drawn),-2.05% (inactive),
CC1c2ccccc2CN1NC(=O)c1ccc(Cl)c(S(N)(=O)=O)c1 (stereo not drawn),2.36% (inactive),
O=C(Oc1ccccc1)c1cccc(C(=O)Oc2ccccc2)c1,-10.6% [at 92.7 µM] (inactive),
Nc1ccncc1N,-14.2% (inactive),
Nc1ncnc2c1ncn2Cc1c(F)cccc1Cl,0.402% (inactive),
Cn1c(=O)c2c(ncn2CC(=O)O)n(C)c1=O,2.09% (inactive),
OC[C@H]1O[C@@H](Oc2ccc(O)cc2)[C@H](O)[C@@H](O)[C@@H]1O,-11.7% (inactive),
N=C(N)N,-13.6% (inactive),
CCCC(=O)O[C@]1(C(=O)COC(=O)CC)CC[C@H]2[C@@H]3CCC4=CC(=O)CC[C@]4(C)[C@H]3[C@@H](O)C[C@@]21C,-4.88% [at 20 µM] (inactive),
NCCS,0.833% (inactive),
CC(=O)OCC(=O)[C@@]1(OC(C)=O)[C@@H](C)C[C@H]2[C@@H]3C[C@H](F)C4=CC(=O)C=C[C@]4(C)[C@@]3(F)[C@@H](O)C[C@@]21C,-5.55% (inactive),
CC(C)c1cc2c(cc1S(=O)(=O)O)[C@@]1(C)CCC[C@@](C)(C(=O)O)[C@@H]1CC2,-1.13% (inactive),
CO/N=C(\C(=O)N[C@@H]1C(=O)N2C(C(=O)O)=C(CSc3nc(=O)c(O)nn3C)CS[C@H]12)c1csc(N)n1,10.8% (inactive),
NC(=O)CC[C@@H]1NC(=O)[C@H](Cc2ccccc2)NC(=O)[C@H](Cc2ccc(O)cc2)NC(=O)CCSSC[C@@H](C(=O)N2CCC[C@H]2C(=O)N[C@@H](CCCN=C(N)N)C(=O)NCC(N)=O)NC(=O)[C@H](CC(N)=O)NC1=O,-4.74% (inactive),
NC(=O)c1ncn([C@@H]2O[C@H](CO)[C@@H](O)[C@H]2O)n1,,inactive
Cc1ccc(NC(=O)Nc2cc(C(F)(F)F)ccc2F)cc1Nc1ccc2c(c1)NC(=O)/C2=C\c1ccc[nH]1,,25.1 µM (active)
CCN(CC)CC(=O)Nc1c(C)cccc1C,-1.05% (inactive),
COC(=O)c1cc(Cl)ccc1NS(=O)(=O)C(F)(F)F,-0.681% (inactive),
Cc1ccc(S(=O)(=O)NC(=O)NC2CCCC2)cc1,-1.91% (inactive),
O=C(O)Cc1ccc2c(c1)C(=O)c1ccccc1CO2,-10.8% (inactive),
O=C(O)CCC(=O)OC[C@@H](NC(=O)C(Cl)Cl)[C@H](O)c1ccc([N+](=O)[O-])cc1,-11% (inactive),
Cn1cc(S(C)=O)c(=O)c2ccc(F)cc21 (stereo not drawn),-0.161% (inactive),

# From PubChem BioAssay (NCATS)
